HUVEC tox TNFa = toxic to HUVEC cells under TNF alpha stimulation. actives 0.17% (n = 93,000). cell count reduction, % at 2 µM. HUVEC TNFalpha-stimulated, Hoechst cell count, imaging;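 active = cell count reduction exceeding the screen mean by over 5 SD, scaled to untreated wells per plate, cut at about 78% in these data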;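 note: cells counted after 24 h of TNF alpha exposure following the 1 h pretreatment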
cytoskel mod = alters cytoskeleton assembly in HUVEC cells; HUVEC TNFa F-actin phalloidin imaging, high content; inhibition, % at 2 µM; actives 0.18% (n = 91,000);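 active = inhibition above the batch mean plus 3 SD and confirmed as a hit by visual image inspection, cut at about 30% in these data, passing the limit was not always enough; inconclusive = above the inhibition threshold but rejected on visual inspection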
E-sel TNF inh = TNF alpha driven E-selectin expression inhibition; HUVEC TNFa-induced E-selectin immunofluorescence, high content; inhibition, % at 2 µM; actives 0.71% (n = 120,000); AID 1246;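 active = inhibition above the batch mean plus 3 SD, and confirmed as a hit on visual image review, cut at about 43% in these data; inconclusive = passes the inhibition cutoff but fails visual image review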
VCAM1 TNFa inh = reduces TNF alpha induced VCAM1 expression in HUVEC. HUVEC TNFa-induced VCAM-1 immunofluorescence, high-content imaging. AID 802. inhibition, % at 2 µM. actives 0.48% (n = 95,000);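 active = inhibition above the batch mean plus 3 SD, with images confirmed as a hit by eye, cut at about 37% in these data; inconclusive = inhibition above that limit but hit not confirmed in images; inactive = inhibition not above that limit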
Large screens that a line does not name were inactive. Compounds with a hit are over-represented: about 1.2% of the library has one in this group of screens.

COc1cccc(N(CC(=O)N2CCN(C)CC2)S(=O)(=O)c2ccc(C)cc2)c1	none (no result: HUVEC tox TNFa, VCAM1 TNFa inh)
COc1ccc(-n2nnnc2S(=O)(=O)Cc2ccc(C(=O)O)cc2)cc1	none
O=C(CNc1ccc(Br)cc1)NNC1=NCCC1	none (no result: HUVEC tox TNFa, cytoskel mod, VCAM1 TNFa inh)
COc1ccc(OCC(=O)N2CCN(C(=O)Cc3ccccc3)CC2)cc1	none
CCOc1ccccc1C(=O)N1CCN(c2cccc(Cl)c2)CC1	VCAM1 TNFa inh 84
CCN1C(=O)c2cccc3c(S(=O)(=O)NCc4ccccn4)ccc1c23	cytoskel mod 31
N#CC1=C(N)Oc2cc(N)ccc2C1c1cccnc1 (configuration not stated)	none (no result: HUVEC tox TNFa, cytoskel mod, VCAM1 TNFa inh)
CCN(CC)c1ccc2cc(-c3nnc(-c4ccc(Br)cc4)o3)c(=O)oc2c1	none
COc1ccc(N2CCN(S(=O)(=O)c3ccc4c(c3)OCCO4)CC2)cc1	none (no result: HUVEC tox TNFa, cytoskel mod, VCAM1 TNFa inh)
CC1=C(C(=O)OCCOC(C)C)C(c2cccnc2)C2=C(CCCC2=O)N1 (configuration not stated)	cytoskel mod 79 (no result: E-sel TNF inh)
O=S(=O)(c1ccc2c(c1)OCCCO2)N1CCNCC1	HUVEC tox TNFa 84, VCAM1 TNFa inh 84 (no result: E-sel TNF inh)
COC(=O)/C=C/S(=O)(=O)c1ccc(NC(C)=O)cc1	E-sel TNF inh 92
CCc1ccc(CN(C)C(=O)c2cc(COc3c(F)cccc3F)on2)cc1	E-sel TNF inh 83 (no result: HUVEC tox TNFa, cytoskel mod, VCAM1 TNFa inh)
CC(=O)Cn1c(N2CCC(Cc3ccccc3)CC2)nc2c1c(=O)[nH]c(=O)n2C	cytoskel mod 31.3 (no result: E-sel TNF inh)
Cc1ccc2oc(Nc3nc(-c4ccccc4)cc(=O)[nH]3)nc2c1	E-sel TNF inh 100 (no result: HUVEC tox TNFa, cytoskel mod, VCAM1 TNFa inh)
CC(C)OCCCNC(=O)NC(=O)c1ccc(Cl)cc1	none (no result: HUVEC tox TNFa, cytoskel mod, VCAM1 TNFa inh)
O=C1N(c2ccccc2)C2CS(=O)(=O)CC2N1c1ccc(Br)cc1 (configuration not stated)	E-sel TNF inh 100
CN1CCCN(S(=O)(=O)c2ccc(Cl)c(Cl)c2)CC1	E-sel TNF inh 100 (no result: HUVEC tox TNFa, cytoskel mod, VCAM1 TNFa inh)
CCOC(=O)C[n+]1c(C)sc2ccc(OC)cc21	E-sel TNF inh 66
COC(=O)c1ccccc1NC(=O)Cn1c(-c2nonc2N)nc2ccccc21	VCAM1 TNFa inh 79
CCC(C)NC(=O)CCc1nc2ccccc2n1-c1ccccc1 (configuration not stated)	none (no result: HUVEC tox TNFa, cytoskel mod, VCAM1 TNFa inh)
COc1ccc(OC)c(S(=O)(=O)N2CCC(C(=O)N3CCc4ccccc4C3)CC2)c1	none
COc1ccc(S(=O)(=O)N(C)CC(=O)NC2CCCCC2)cc1Cl	none
Fc1cccc(Cl)c1CNCc1ccccc1Cl	none
COc1ccc(C(O)C(CN2CCOCC2)c2ccccc2)cc1F (configuration not stated)	none
C=CCNC(=O)c1nn2cccnc2c1Cl	HUVEC tox TNFa 92, cytoskel mod inconclusive, VCAM1 TNFa inh inconclusive
Cc1cccc(NC(=O)CSc2nc3ccc(NC(=O)CSc4nnnn4-c4ccccc4)cc3s2)c1C	VCAM1 TNFa inh 44
Cc1nc2ccc(NC(=O)NCCCO)cc2s1	none
COc1ccc(C(=O)Nc2ccc(C3=NNC(=O)CC3C)cc2NC(=O)c2ccc(OC)cc2)cc1 (configuration not stated)	none (no result: HUVEC tox TNFa, cytoskel mod, VCAM1 TNFa inh)
CCOc1ccc(NC(=O)COC(=O)C23CC4CC(CC(C4)C2)C3)c([N+](=O)[O-])c1	E-sel TNF inh 95 (no result: HUVEC tox TNFa, cytoskel mod, VCAM1 TNFa inh)
O=C(NCCCn1ccnc1)c1ccncc1	none
COc1ccccc1NS(=O)(=O)c1ccc(NC(C)=O)cc1	none
COc1ccc(S(=O)(=O)NCc2csc(-c3cccnc3)n2)cc1	E-sel TNF inh 70
Cc1ccc(C(=O)C(NC(=O)c2ccco2)Nc2sc3c(c2C(N)=O)CCCC3)cc1 (configuration not stated)	none
Oc1ccc(N=Nc2n[nH]c(-c3ccc(Cl)cc3)n2)cc1	cytoskel mod 52
COc1cc(/C=C(/C(=O)c2cccs2)c2nc3ccccc3[nH]2)cc(OC)c1O	none
O=C(CCn1c2c(c3ccccc31)CCCC2)NNC(=O)c1ccccc1[N+](=O)[O-]	E-sel TNF inh 81 (no result: HUVEC tox TNFa, cytoskel mod, VCAM1 TNFa inh)
C/C(=N\NC(=O)c1cc(-c2cccc([N+](=O)[O-])c2)n[nH]1)c1ccccc1O	none (no result: HUVEC tox TNFa, cytoskel mod, VCAM1 TNFa inh)
CC1CN(C(=O)/C(C#N)=C2\N=C(NC(=O)c3ccccc3Cl)c3ccccc32)CC(C)O1 (configuration not stated)	E-sel TNF inh 92.7 (no result: HUVEC tox TNFa, cytoskel mod, VCAM1 TNFa inh)
CN1/C(=C/C(=O)c2nc(S(C)(=O)=O)ncc2Cl)C(C)(C)c2ccccc21	E-sel TNF inh 90
CCN(CC)c1ccc(C2C(C(=O)OCCOC(C)C)=C(C)NC3=C2C(=O)CCC3)cc1 (configuration not stated)	none (no result: cytoskel mod, E-sel TNF inh)
CC(=O)c1ccc(NC(=S)N2CCC(O)CC2)cc1	none (no result: HUVEC tox TNFa, cytoskel mod, VCAM1 TNFa inh)
COc1cccc(/C=N/Nc2nc(Nc3ccccc3)nc(-n3nc(C)cc3C)n2)c1O	VCAM1 TNFa inh 87

Bioassay records deposited in PubChem BioAssay by Columbia University Molecular Screening Center.
